Out of some 69,000 compounds screened, about 8,600 (12%) showed an effect of 50% or more. The list comes from a sample in which strong results are over-represented; it also holds similar structures and randomly drawn compounds.
These molecules were tested on Plasmodium berghei (assay: Screen against P. berghei liver stage (PbLuc), transformed with Luciferase, at 10uM). Settings: tested at 10 uM.
Type: functional, HepG2

Row | Compound | INHIBITION
1 | COc1ccc(C(=O)NS(=O)(=O)c2cc(Cl)sc2Cl)cc1OC(F)F | 27.7%
2 | COc1ccc(CC(=O)Nc2cccnc2N2CCCC2)cc1OC | 4.71%
3 | CCCn1nccc1-c1cc(C2CCN(S(C)(=O)=O)CC2)nc(C)n1 | -39.4%
4 | COC(=O)CNC(=O)CCc1cc(Br)cs1 | 7.19%
5 | Cc1ncn(-c2cc(N3CCN(S(C)(=O)=O)CC3)ncn2)c1C | 51.5%
6 | O=C(CC(SC1CCCCC1)C(=O)O)c1ccc(Cl)cc1 (configuration not stated) | 6.83%
7 | CC(C)Oc1ccc(CN2CCN3CCN(C)CC3C2)cc1CO (configuration not stated) | -6.97%
8 | Cc1nn(C)c(N2CCOCC2)c1CNC1CCc2cc(F)ccc21 (configuration not stated) | 6%
9 | O=C(c1ccnnc1)N1CCC2(CC1)CC(N1CCOCC1)C2 | 27.4%
10 | CC(=O)N1CCc2c(nc(N(C)C)nc2NCCC2CCCCO2)C1 (configuration not stated) | 45.1%
11 | CS(=O)(=O)CCCSCc1cc(F)cc(Br)c1 | 31.2%
12 | O=c1[nH]c2nc(N3CCCCCC3)ncc2c(=O)n1-c1cccc(F)c1 | 21.7%
13 | COc1ccccc1OCCCn1c(C)c(C)oc1=O | -10.2%
14 | c1cc(CN2CCC[C@@H](Cn3nnc(-c4cnccn4)n3)C2)ccn1 | 18.285%
15 | CCSCCNC(=O)c1ccc(S(=O)(=O)N2C[C@H]3C[C@@H]2CN3)cc1 | 9.91%
16 | CCC(CC)CN1CCN(CC(=O)Nc2ccc3nsnc3c2)CC1 | 8.99%
17 | Cc1ccccc1C(=O)N1CCOC(c2ncc(CN(C)C)[nH]2)C1 (configuration not stated) | -10.4%
18 | COCc1noc(-c2ccc(N3CCCC3c3nccs3)nc2)n1 (configuration not stated) | 43%
19 | CC(=O)c1ccc(NC(=O)N(CCN(C)C)Cc2ccc(C)s2)cc1 | 26.6%
20 | O=C(c1ccoc1)N1CC[C@H]2[C@H]1CCN2CC1CC1 | -6.05%
21 | Cc1n[nH]c(C)c1CCC(=O)NCC1COc2ccccc2C1 (configuration not stated) | 52.6%
22 | CC(C)(C)Nc1nc(-c2cccnc2)c(-c2ccnc(NCCO)n2)s1 | 59%
23 | Cc1cc(NC(=O)NCCc2ccc(S(N)(=O)=O)cc2)n(C)n1 | -193%

Row | Compound | INHIBITION
24 | O=C(CC1CC1)NCc1cn2c(n1)CN(Cc1cccc(F)c1)CC2 | 50.9%
25 | Cc1cnnn1Cc1ncn2c1CN(Cc1cccs1)CCC2 | 15.9%
26 | O=C(Cc1ccccn1)N1C[C@H](OCc2cccnc2)[C@H]2COC[C@H]21 | -31%
27 | CC(Cn1cccn1)NC(=O)CCC(=O)c1cccs1 (configuration not stated) | -13.5%
28 | N#Cc1ccsc1NC(=O)CCN1CCn2c(nnc2C2CC2)C1 | -25.9%
29 | CCOc1ccc2c(c1)CN(Cc1nc3c(cnn3C)c(=O)[nH]1)CC2 | 48.2%
30 | O=C(NCCc1nncn1C1CC1)C1SCCc2ccccc21 (configuration not stated) | -4.13%
31 | CCOCc1nc2c(c(N3CCCn4nc(C)cc4C3)n1)CCNCC2 | 34.9%
32 | CC(C)CNC(=O)CNC(=O)NC(c1nccs1)C1CC1 (configuration not stated) | 8.59%
33 | Cc1nn(C)c2c(=O)n(Cc3ccc(C#N)cc3)nnc12 | 8.15%
34 | COc1ncccc1CN1C[C@@H]2COC[C@]2(CNC(=O)c2ccno2)C1 | 29%
35 | Cc1[nH]ncc1C(=O)N1CCCC(c2cc(C(F)(F)F)[nH]n2)C1 (configuration not stated) | 24%
36 | CC(C)CCN1C(=O)c2ccc(C(=O)NCCc3c[nH]cn3)cc2C1=O | 65.4%
37 | CNC(=O)c1ccc(OC)c(NCc2ncc(-c3cccs3)o2)c1 | 61.1%
38 | Cc1ccnc(NC(=O)c2ccc(-n3ncc(C#N)c3N)cc2)c1 | 68.8%
39 | Cn1cc(CNCCNc2ncc(Cl)cc2Cl)cn1 | -14.5%
40 | COc1cccc2cc(CNC(=O)N3CCCC(O)C3)oc12 (configuration not stated) | 42.7%
41 | COc1ccc(CCNC2CCCN(Cc3noc(C)n3)C2)cc1 (configuration not stated) | 35.9%
42 | Cc1c[nH]c(CN2CCCCC2CCc2cccc(O)c2)c(C)c1=O (configuration not stated) | 39.9%
43 | Cc1[nH]nc(CCC(=O)N2C[C@@H]3CC[C@H]2CN(C(=O)N(C)C)C3)c1C | 45.4%
44 | O=C(O)CN1CCC(C(F)(F)F)CC1 | 2.4%
45 | CNc1nc(CNC(=O)Nc2ccccc2C(F)(F)F)cs1 | 19.4%
46 | Cn1nnc2c(N3CC(C(=O)NCc4ccccc4F)C3)ncnc21 | 15.7%

Row | Compound | INHIBITION
47 | COc1ccc(S(N)(=O)=O)cc1C(=O)N(C)Cc1cc(C)on1 | 51.2%
48 | Cc1nc(N(C)C)nc(NCCc2cnccn2)c1C | 27.4%
49 | O=C1NCCN1C1CCN(Cc2nc(-c3ccccc3)no2)CC1 | 92.3%
50 | Cc1nc(C)n(CC2CCCCN2CCOc2cccc(C#N)c2)n1 (configuration not stated) | 21.5%
51 | CCn1c(CN2CCN(CCO)CC2)nc2c(F)cccc21 | 24.95%
52 | Cc1ccc(N2CCO[C@H]3CN(Cc4cc(C)on4)CC[C@H]3C2=O)cn1 | 48.6%
53 | CC(C)c1nc2c(n1C)CCN(Cc1nc(-c3ccoc3)no1)C2 | 25.6%
54 | CC1CCCCN1Cc1ccc(-c2ccccc2C(=O)O)cc1 (configuration not stated) | 25.3%
55 | Cn1cc(CN2CCCC3(COCCN(Cc4c[nH]nn4)C3)C2)cn1 (configuration not stated) | -6.23%
56 | Cc1cccc(CN2C[C@@H]3OCCN(S(=O)(=O)N(C)C)[C@@H]3C2)n1 | 54.1%
57 | O=C(NC1CCCC1)C1Cc2nc(-c3ccsc3)sc2N1CC1CC1 (configuration not stated) | -2.35%
58 | COc1cccc(CN2CCC(CO)(Cc3ccc(Cl)cc3)CC2)c1O | 85.4%
59 | NC(=O)c1ccc(N2CCCCC2)c(NC(=O)c2cc(Br)ccc2F)c1 | 86.8%
60 | COc1ccccc1CN(Cc1nc(Cc2ccccc2)no1)C1CC1 | 21.3%
61 | CN(Cc1cnn(C)c1)C(=O)c1ccc(=O)n(Cc2ccccc2)n1 | 0.164%
62 | CC(C1CCN(Cc2cnn(C)c2C2CC2)CC1)N1CCCC1 (configuration not stated) | 40.9%
63 | C[C@@H]1C[C@H](C(F)(F)F)n2nc(C3CCN(C(=O)C(C)(C)C)CC3)cc2N1 | 8.72%
64 | Cc1cnn(CC(C)NCc2ccccc2OCc2cccnc2)c1 (configuration not stated) | 13.3%
65 | CS(=O)(=O)NCC1CCCN(C(=O)Nc2cccnc2N2CCCC2)C1 (configuration not stated) | -8.69%
66 | CCOc1c(CNCCCn2ccnc2)cc(Cl)cc1OC | -9.2%
67 | Cc1cccc(-c2noc(CN3CC(n4cc(C)cn4)C3)n2)c1 | 90%
68 | CCN1CCCCC1C(=O)Nc1cccc(-c2nnc[nH]2)c1 (configuration not stated) | 19.7%
69 | COc1cc(Oc2ncccc2C(F)(F)F)ccc1CN1CCCC1 | 88.4%

Row | Compound | INHIBITION
70 | Cn1cccc1C(=O)N1CCC2(CC1)CN(c1ccccn1)CCO2 | 28.5%
71 | Cc1cc(-c2cnn(CCNC(=O)c3cccnc3)c2C2CC2)on1 | 38.7%
72 | Cc1cc(C)n(CC(C)CNC(=O)NCc2csc(C)n2)n1 (configuration not stated) | 35.4%
73 | CSCC[C@@H]1CN2CCC[C@H]2CN1Cc1coc2ccc(C)cc2c1=O | 40.09%
74 | CC(=O)N1CC[C@H]2[C@H](C[C@@H](CN3CCCC3)N2c2nccs2)C1 | 0.71%
75 | CC(=O)N1C[C@H]2CC[C@@H](C1)N(S(=O)(=O)c1ccc(C#N)cc1Cl)C2 | 38.3%
76 | CCc1cnc(CN2CCC(N(Cc3noc(CC)n3)C(C)=O)C2)o1 (configuration not stated) | -15.5%
77 | CN1C(=O)CC(c2ccncc2)C12CCN(c1ncccn1)CC2 (configuration not stated) | 29.4%
78 | CCc1nc(CN(C)C2CCN(CC(=O)N(C)C)C2)no1 (configuration not stated) | 24%
79 | Cc1cc(C)n(CCN2CCC(N(C)Cc3nnc(C)n3C)C2)n1 (configuration not stated) | 54.6%
80 | Cc1noc(C(C)SCc2ccccn2)n1 (configuration not stated) | 14.3%
81 | CNC(=O)c1ccc(NC(=O)NC(C)CCc2cccn2C)c(C)c1 (configuration not stated) | 23.7%
82 | CN(C)C(=O)[C@H]1C[C@@H]2CCN(Cc3ccoc3)C[C@@H]2O1 | 34%
83 | COCC1CN(Cc2ccccn2)Cc2nn(C)cc21 (configuration not stated) | 60.2%
84 | O=C(CN1CCOC(Cn2cccn2)C1)Nc1cccnc1 (configuration not stated) | 10.7%
85 | O=C(Cc1ccccc1)N1CC[C@H]2[C@@H]1CCC(=O)N2Cc1ccncc1 | 3.25%
86 | Cc1cc(C(=O)N2CCCC2)ccc1NCC(=O)N1CCCCC1C (configuration not stated) | 37.3%
87 | COc1ccc(C(=O)C2CCCN(Cc3cccc(F)c3)C2)c(OC)c1 (configuration not stated) | 76.9%
88 | Cc1cc2n(n1)[C@@H](C(F)(F)F)C[C@@H](C1CCCN(C(=O)C(C)C)C1)N2 (some centres not stated) | 1.5%
89 | CCc1ncc2c(n1)CN(c1cc(NCCO)nc(N)n1)C2 | -63.2%
90 | CC(=O)N(C)Cc1cccc(NC(=O)N(C)CCc2cccs2)c1 | -6.34%
91 | COC[C@@]12CCO[C@@H]1CCN(Cc1sccc1C)C2 | 34%
92 | CN(C)CCN1CCO[C@@H]2CCN(C(=O)c3cccn3C)CC[C@H]21 | -16.2%

Row | Compound | INHIBITION
93 | O=C(c1ccoc1)N1CCC(O)(C(F)(F)F)CC1 | 30%
94 | O=C(C(CNCc1cccs1)c1ccccc1)N1CCOCC1 (configuration not stated) | 5.85%
95 | O=C(Cc1ccccc1Cl)Nc1cnn(C2CCOC2)c1 (configuration not stated) | 51.8%
96 | Cc1ccc(NC2CCCN(Cc3ccc(Cl)cc3)C2)nn1 (configuration not stated) | -20%
97 | CC(Cn1cccn1)NC(=O)NCc1ccc(OC2CCCC2)nc1 (configuration not stated) | 54.4%
98 | O=C(CCNc1ncccn1)Nc1ccc(Cn2cncn2)cc1 | -4.56%
99 | CCn1nc(C)c2nc(C)nc(NCCc3ccccc3)c21 | 46.4%
100 | O=C(COc1ccccc1)N1CCC[C@]2(C[C@@H](OCC3CC3)CO2)C1 | 27.6%
101 | c1cncc(-c2noc(CN3CCCC(Cn4cncn4)C3)n2)c1 (configuration not stated) | -52.5%
102 | OCC1(NCc2cnc(-c3ccccn3)s2)CCOCC1 | -16.4%
103 | CN1CCO[C@@H]2CN(S(=O)(=O)c3ccccc3)CC[C@@H]2C1 | 4.02%
104 | COc1ccccc1CC(=O)NC(C)c1nc2cccnc2n1C(C)C (configuration not stated) | -29.8%
105 | CCN1CCN(C(=O)c2cc(C(F)(F)F)n[nH]2)[C@H]2CS(=O)(=O)C[C@H]21 | 33.7%
106 | CC(C)[C@H]1CN(Cc2c[nH]nn2)C[C@@H]1NC(=O)C1CCOCC1 | 16.3%
107 | CCN(CC)c1ccc(NS(=O)(=O)c2cccnc2)cn1 | 77.5%
108 | N#Cc1cccc(CNCCC(=O)N2CCc3sccc3C2)c1 | 68.3%
109 | C=C(C)COc1ccccc1CNCCc1c[nH]cn1 | 21.7%
110 | COC(=O)c1ccc(C(=O)NCC2(O)CCOCC2)cc1 | 36.3%
111 | CCOc1cc(C)nc(N2CCN(C(C)c3nc(C)no3)CC2)n1 (configuration not stated) | 18.7%
112 | CCS(=O)(=O)N1CC[C@H](OC)[C@@H]1Cc1ccncc1 | 28.4%

Reference: ChEMBL document CHEMBL4513216, “Probing the Open Global Health Chemical Diversity Library for Multistage-Active Starting Points for Next-Generation Antimalarials” (ACS Infect Dis, 2020)
